HCMV antiviral: qHTS Assay for inhibitors of the human cytomegalovirus (HCMV); 410,000 compounds, 4.5% hits; activity change, negative = inhibition, % at 57.5 µM; HFF cells, HCMV-luciferase reporter, 72 h; stronger effect = lower value; AID 1259415, 2018; in the data active means activity change below about -60%; inconclusive means no clear call, values can overlap the other calls; inactive means above about -39%; further: on the % scale 0 is the no-effect control and ±100 the full control effect
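Steps: HFFs plated, 16 h 37C; compounds added; HCMV-luciferase added to MOI 1 PFU/cell; 72 h 37C; OneGlo reagent, 5 min room temperature; luminescence read, normalized to controls.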
Pf growth 96h: Primary qHTS for delayed death inhibitors of the malarial parasite plastid, 96 hour incubation; P. falciparum luciferase reporter growth, 96 h; 320,000 compounds, 6.9% hits; AID 504834, 2011; Potency, µM (top dose mostly 28.7 µM), for inactives: at the top dose activity change, negative = inhibition, hits mostly inhibitors; further: potency means the concentration at half of the fitted maximal effect; on the % scale 0 is the no-effect control and ±100 the full control effect
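Two-generation exposure (96 h) targets delayed-death phenotype. Reporter parasites carrying integrated firefly luciferase, in red cells at 2% hematocrit and 0.05% parasitemia final, kept at 37 C, 5% CO2; luminescence loss indicates inhibition.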
Pf growth 48h: Primary qHTS for delayed death inhibitors of the malarial parasite plastid, 48 hour incubation | AID 504832, 2011 | Potency, µM (highest dose often 28.7 µM), without a hit: top-dose activity change, negative = inhibition, most hits filed as inhibitors | P. falciparum luciferase growth in erythrocytes, 48 h | 310,000 compounds, 5.9% hits; further: potency means the concentration at half of the fitted maximal effect; on the % scale 0 is the no-effect control and ±100 the full control effect
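Firefly luciferase activity from engineered P. falciparum reports growth; inhibitors lower the luminescent signal. Cultures contained 2% hematocrit erythrocytes at 0.1% final parasitemia.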
SARS PLpro yeast: qHTS of Yeast-based Assay for SARS-CoV PLP; 330,000 compounds, 0.19% hits; AID 485353, 2010; S. cerevisiae expressing SARS-CoV PLpro, growth rescue; Potency, µM (titrated, usually from 32.9 µM), for inactives: at the highest dose activity, positive = growth rescue, most hits filed as activators; calls by dose curve; further: potency means the concentration at half of the fitted maximal effect; 0% is about no effect; nearly all actives have a fitted effect of over 55% in size
Sm TGR inh: qHTS Assay for the Inhibitors of Schistosoma Mansoni Peroxiredoxins; Potency, µM (titrated, usually from 114 µM), for inactives: at the highest dose activity change, negative = inhibition, most hits filed as inhibitors; AID 485364, 2010; Schistosoma mansoni thioredoxin glutathione reductase (TGR), Q962Y6; purified TGR, DTNB reduction, TNB absorbance 405 nm; 360,000 compounds, 3% hits; further: potency means the concentration at half of the fitted maximal effect; on the % scale 0 is the no-effect control and ±100 the full control effect; nearly all actives have a fitted effect of over 60% in size
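First, TGR (20 nM dispensed) and NADPH were mixed with compound. Second, a 15 min room-temperature incubation followed. Third, further NADPH and then DTNB were added to start the reaction. Finally, TNB absorbance was monitored kinetically.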
HCV inhibitor: qHTS Assay for Inhibitors of Hepatitis C Virus (HCV). Huh7.5.1 HCVcc-Cre infection, luciferase reporter, 44 h. Potency, µM (series often up to 41.8 µM), inactives show top-dose activity change, negative = inhibition, actives largely listed as inhibitors. 340,000 compounds, 3.4% hits; further: potency means the concentration at half of the fitted maximal effect; on the % scale 0 is the no-effect control and ±100 the full control effect
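Antiviral activity was scored by luciferase reporter output from cells infected with HCVcc-Cre (~0.5 moi) in presence of compound, 44 h infection period, cells seeded 1,000/well 4 h prior.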
The depositor's hits bear a star; ? = inconclusive; . = not tested or not shown; [ ] = another dose, or the depositor's remark. An excerpt weighted towards active compounds, which were near 15% of everything screened. Unless noted, the call rests on the fitted dose curve; in most records, active means well fitted curve in the direction sought with a large enough effect; inconclusive means small, poorly fitted or top-dose-only effect, or another doubt; inactive means no such curve, though single readings can be large; an effect the other way counts as inactive or inconclusive.

SMILES | HCMV antiviral | Pf growth 96h | Pf growth 48h | SARS PLpro yeast | Sm TGR inh | HCV inhibitor
C[C@@H](CN1C2=NC[C@H](Cc3ccc(O)cc3)N2C[C@H]1Cc1ccc(O)cc1)NC(=O)CCC1CCCCC1 | 2.0 | 1.65µM* | 7.38µM* | -0.6% | -23.3% | 6.2%
COc1cnc(-c2ccccn2)nc1Oc1cccc(Cl)c1 | -28.4 | 2.62µM* | ? | -2.6% | 2.1% | 13.6%
CCOc1ccc(C(=O)NCc2ccco2)cc1 | 113.1 | 12.8% | . | 4.3% | 9.7%[11.4 µM] | 21.7%
N=c1n(Cc2ccccc2)c2ccccc2n1CC(O)c1ccco1 (stereo unspecified) | -8.8 | ? | . | 8.0% | 12.3%[11.4 µM] | -6.3%
COc1cc(/C=C/c2cc(C(F)(F)F)[nH]c(=O)n2)cc(OC)c1OC | -97.0* | 2.3% | ? | -0.3% | . | 0.1%
Cc1cc(=O)n2nc(N3CCCC(C(=O)N4CCOCC4)C3)sc2n1 (stereo unspecified) | -7.8 | 11.7µM* | 1.0% | 1.3% | -1.6% | 12.2%
O=C(O/N=C/c1ccc(Br)cc1)c1ccc(F)cc1 | 8.4 | . | . | . | . | 16.7%
Cc1ccc(/C=C2\SC(N3CCN(C(c4ccccc4)c4ccccc4)CC3)=NC2=O)o1 | -28.3 | 1.65µM* | 5.86µM* | -36.2% | 35.5µM* | ?
O=C(/C=C/c1cccs1)NC(=S)NNC(=O)c1ccccc1O | -94.0* | 18.4% | ? | ? | -14.3% | 22.4µM*
O=C(NCc1ccco1)c1ccc2c(c1)C(=O)c1ccccc1-2 | 17.6 | . | 12.3% | -6.5% | 12.6µM* | ?
CN(C(=O)CSc1nc2ccc(NC(=O)CCc3ccccc3)cc2s1)c1ccccc1 | ? | . | . | . | -10.4% | .
Cc1cc2cc(CNC(=O)COc3ccccc3)ccc2n1C | 19.1 | -1.9% | -0.6% | -0.2% | 15.0% | 3.0%
O=C(CN1C(=O)CCc2cc(S(=O)(=O)N3CCOCC3)ccc21)NCc1ccc(F)cc1 | 5.3 | . | . | . | -15.8% | .
Cc1cc(O)c2c(c1)OC(C)(C)C1=C2CC(C)CC1 (stereo unspecified) | ? | 8.8% | 6.57µM* | -2.6% | 1.2% | 12.6µM*
COc1ccc(/C=C2/CCC(CN3CCOCC3)C2=O)cc1 (stereo unspecified) | -98.2* | . | . | . | . | 5.01µM*
CC(C)n1c(O)c(N=NC(=O)C2COc3ccccc3O2)c2ccccc21 (stereo unspecified) | 1.7 | 139.4% | ? | -1.7% | 5.7% | ?
NC(=O)C1CCN(C(=O)c2cc(-c3ccc(Cl)cc3)nc3ccccc23)CC1 | 29.5 | . | . | 16.6% | . | -15.7%
Cc1ccn2c(Nc3ccccc3)c(-c3ccccn3)nc2c1 | 0.0 | 139.0% | 2.08µM* | 18.6% | -0.9% | 8.91µM*
Cc1cc(C)[n+](Cc2ccccc2)cc1C(N)=O | 18.4 | . | . | . | . | 4.5%
Cc1ccc(CNC(=O)Cn2nnc3ccccc3c2=O)cc1 | -12.9 | 165.3% | 140.9% | -1.2% | 0.6% | 16.4%
C=C(C)c1cccc(C(C)(C)NC(=O)NCC2CCCO2)c1 (stereo unspecified) | -5.5 | 95.8% | 7.38µM* | -2.2% | ? | -1.9%
COc1cc2ccccc2cc1C(=O)Nc1ccc(N2CCN(C)CC2)cc1 | 5.8 | . | ? | -12.0% | 10.7% | 12.6µM*
Cc1cccc(C(=O)NNC(=O)c2ccc(F)cc2)c1 | -14.8 | ? | 2.7% | 7.2% | 7.94µM* | 5.8%
OCc1cccc(Nc2ncnc3sc4c(c23)CCCCC4)c1 | -8.9 | -20.4% | 12.3% | -0.6% | -1.8% | -21.4%
C#CCOc1cc(C2C3=C(COC3=O)Nc3cc4c(cc32)OCO4)ccc1OC (stereo unspecified) | 4.0 | -3.8% | ? | -1.6% | -5.2% | -4.4%
SMILES | HCMV antiviral | Pf growth 96h | Pf growth 48h | SARS PLpro yeast | Sm TGR inh | HCV inhibitor
CC[C@H](C)[C@@H](C(=O)N1CCCC1c1nccs1)N(C)C(=O)[C@H](CC(C)C)N(C)C(=O)[C@H](Cc1ccc(OC)cc1)N(C)C(=O)/C=C(\C)OC (stereo partly specified) | 11.3 | . | . | ? | . | -24.2%
Cc1onc(-c2c(Cl)cccc2Cl)c1C(=O)NNc1ccccc1 | -10.3 | 0.6% | 6.7% | -0.4% | 50.1µM* | 3.4%
COc1ccccc1C(=O)N1CCC(N2CCN(c3ccccc3)CC2)CC1 | 26.2 | ? | ? | 0.6% | 15.9% | 1.4%
O=C1CC(c2ccccc2)CC(O)=C1C=NCCN1CCN(C(=O)Cc2ccccc2)CC1 (stereo unspecified) | -0.7 | 37.4% | . | -5.5% | -32.8% | 21.4%
C=C(c1ccc2nc(NC(=O)OC)[nH]c2c1)c1cccs1 | -88.4* | . | . | . | . | ?
Cn1cnc(C(=O)NCc2ccc(CNC(=O)OC(C)(C)C)cc2)c1C(=O)NCc1ccc(CNC(=O)OC(C)(C)C)cc1 | ? | . | . | -5.0% | . | ?
O=C1c2oc3ccc(Cl)cc3c(=O)c2C(c2ccccn2)N1CCCN1CCOCC1 (stereo unspecified) | 12.8 | -24.6% | ? | 6.3% | 12.6µM* | ?
O=c1cc(-c2ccc(O)cc2)oc2cc(O)c([C@@H]3O[C@H](CO)[C@@H](O)[C@H](O)[C@H]3O)c(O)c12 | 13.0 | . | . | -8.2% | . | 19.6%
CC(NC(=O)c1ccco1)C(=O)N1CCN(C(c2ccccc2)c2ccccc2)CC1 (stereo unspecified) | . | 30.5% | 13.1µM* | -6.6% | -0.8% | .
Cc1cn2c(=O)cc(COc3ccc(NC(=O)COc4ccccc4)cc3)nc2s1 | 10.3 | . | . | . | -7.8% | .
O=C(O)Cc1coc2ccc3ccccc3c12 | 0.7 | ? | 12.1% | -3.1% | -3.6% | 14.3%
Cc1ccc(NCC(=O)c2ccccc2)cc1Cl | -9.8 | ? | ? | -15.8% | -6.6% | -3.5%
O=C(Cn1ccc(NC(=O)OCc2ccccc2)nc1=O)NCCc1c[nH]c2ccccc12 | 32.2 | ? | ? | -1.2% | -30.9% | 2.82µM*
CC1CCN(c2cc(N3CCOCC3)c([N+](=O)[O-])cc2F)CC1 | -20.9 | 14.7µM* | ? | -9.1% | -11.9% | -7.7%
COc1ccc(OC)c(-n2c(CNC3CCN(Cc4ccccc4)CC3)nc3ccccc3c2=O)c1 | -106.4* | 11.7µM* | . | -0.6% | -12.4% | -0.9%
COc1ccc(-c2csc(Nc3ccc(Oc4ccccc4)cc3)n2)cc1 | -64.7* | . | . | . | . | .

High-throughput results (PubChem BioAssay)
